Assay results taken from PubChem BioAssay (NCI).
The panel holds about 83,000 compounds, 20% with a hit somewhere; the sample as a whole holds those more often.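 Each cell line was grown in a 96-well plate and treated with one concentration of compound for 48 hours. Values below 10 were considered active.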 Unmarked numbers belong to inactive results. Activity calls are given as the source filed them.

How the values were obtained:
Experiment in all cases: NCI-60 one-dose screen, 48 h (100 = growth as untreated, 0 = no growth, -100 = all killed)
SK-MEL-2 melanoma = conditions: 10 µM unless noted
EKVX NSCLC = conditions: 10 µM unless noted
SN12C renal = conditions: 10 µM unless noted
UO-31 renal = conditions: 10 µM unless noted
TK-10 renal = conditions: 10 µM unless noted
ACHN renal = conditions: 10 µM unless noted
CAKI-1 renal = conditions: 10 µM
CCRF-CEM leukemia = conditions: 10 µM unless noted
MOLT-4 leukemia = conditions: 10 µM unless noted
SR leukemia = conditions: 10 µM unless noted
RPMI-8226 leukemia = conditions: 10 µM unless noted
OVCAR-8 ovarian = conditions: 10 µM unless noted
OVCAR-5 ovarian = conditions: 10 µM unless noted
OVCAR-4 ovarian = conditions: 10 µM unless noted
SK-OV-3 ovarian = conditions: 10 µM unless noted
IGROV1 ovarian = conditions: 10 µM unless noted
OVCAR-3 ovarian = conditions: 10 µM unless noted
HS 578T breast = conditions: 10 µM unless noted
NCI/ADR-RES ovarian = conditions: 10 µM unless noted

O=C(NNc1nc2cc(F)ccc2n2cncc12)c1cnccn1
growth (SK-MEL-2 melanoma): 36%
growth (EKVX NSCLC): 20.3%
growth (SN12C renal): 34.2%
growth (UO-31 renal): 11.7%
growth (TK-10 renal): 44%
growth (ACHN renal): 9.12% (active)
growth (CAKI-1 renal): 7.86% (active)
growth (CCRF-CEM leukemia): 14.4%
growth (MOLT-4 leukemia): 6.82% (active)
growth (SR leukemia): 17%
growth (RPMI-8226 leukemia): 25.4%
growth (OVCAR-8 ovarian): 21%
growth (OVCAR-5 ovarian): 50%
growth (OVCAR-4 ovarian): 31.1%
growth (SK-OV-3 ovarian): 28.4%
growth (IGROV1 ovarian): 27.6%
growth (OVCAR-3 ovarian): 28.2%
growth (HS 578T breast): 71.8%
growth (NCI/ADR-RES ovarian): 12.2%

O=c1[nH]c(CCl)nc2c1cnn2-c1ccccc1
growth (SK-MEL-2 melanoma): -89.8% (active)
growth (EKVX NSCLC): 100%
growth (SN12C renal): 99.8%
growth (UO-31 renal): -20.9% (active)
growth (TK-10 renal): 154%
growth (ACHN renal): 96.7%
growth (CAKI-1 renal): 97.6%
growth (CCRF-CEM leukemia): 101%
growth (MOLT-4 leukemia): 104%
growth (SR leukemia): 87.1%
growth (RPMI-8226 leukemia): 82.5%
growth (OVCAR-8 ovarian): 104%
growth (OVCAR-5 ovarian): 114%
growth (OVCAR-4 ovarian): 111%
growth (SK-OV-3 ovarian): 122%
growth (IGROV1 ovarian): 95.9%
growth (OVCAR-3 ovarian): 100%
growth (HS 578T breast): 111%
growth (NCI/ADR-RES ovarian): 106%

O=C(Nc1cc(Cl)cc(Cl)c1)Nc1nc2ccc([N+](=O)[O-])cc2s1
growth (SK-MEL-2 melanoma): -22.2% (active)
growth (EKVX NSCLC): 6.9% (active)
growth (SN12C renal): 2.15% (active)
growth (UO-31 renal): 6.95% (active)
growth (TK-10 renal): -1.5% (active)
growth (ACHN renal): 3.76% (active)
growth (CAKI-1 renal): 6.87% (active)
growth (CCRF-CEM leukemia): 10.3%
growth (MOLT-4 leukemia): 2.31% (active)
growth (SR leukemia): -0.61% (active)
growth (RPMI-8226 leukemia): -23.8% (active)
growth (OVCAR-8 ovarian): 8.77% (active)
growth (OVCAR-5 ovarian): 24%
growth (OVCAR-4 ovarian): 10%
growth (SK-OV-3 ovarian): -2.86% (active)
growth (IGROV1 ovarian): 21.1%
growth (OVCAR-3 ovarian): 13.8%
growth (HS 578T breast): -6.91% (active)
growth (NCI/ADR-RES ovarian): 2.26% (active)

COc1ccc(/C=C/C(=O)c2nnn(-c3ccc(C(=O)O)cc3)c2C)cc1OC
growth (SK-MEL-2 melanoma): 101%
growth (EKVX NSCLC): 93.9%
growth (SN12C renal): 92.2%
growth (UO-31 renal): 79.3%
growth (TK-10 renal): 113%
growth (ACHN renal): 91.4%
growth (CAKI-1 renal): 95.9%
growth (CCRF-CEM leukemia): 87.7%
growth (MOLT-4 leukemia): 97.7%
growth (SR leukemia): 95.4%
growth (RPMI-8226 leukemia): 99.4%
growth (OVCAR-8 ovarian): 102%
growth (OVCAR-5 ovarian): 97.8%
growth (OVCAR-4 ovarian): 107%
growth (SK-OV-3 ovarian): 112%
growth (IGROV1 ovarian): 96.1%
growth (OVCAR-3 ovarian): 117%
growth (HS 578T breast): 102%
growth (NCI/ADR-RES ovarian): 106%

COC[C@@]1(C)CC[C@]2(C)CC[C@]3(C)C(=CC[C@@H]4[C@@]5(C)CCCNC(C)(C)[C@@H]5CC[C@]43C)C2C1 (some centres undefined)
growth (SK-MEL-2 melanoma): 78.1%
growth (EKVX NSCLC): 76.9%
growth (SN12C renal): 51.6%
growth (UO-31 renal): 90.4%
growth (TK-10 renal): 110%
growth (ACHN renal): 87.1%
growth (CAKI-1 renal): 71.7%
growth (CCRF-CEM leukemia): 47.7%
growth (MOLT-4 leukemia): 34.1%
growth (SR leukemia): 4.07% (active)
growth (RPMI-8226 leukemia): 21.3%
growth (OVCAR-8 ovarian): 88.6%
growth (OVCAR-5 ovarian): 80%
growth (OVCAR-4 ovarian): 65.6%
growth (SK-OV-3 ovarian): 104%
growth (IGROV1 ovarian): 52.3%
growth (OVCAR-3 ovarian): 78.3%
growth (HS 578T breast): 78.5%
growth (NCI/ADR-RES ovarian): 72.6%

CCN1C(=O)N(CC)C2SC(N/N=C/c3ccc(OC)cc3)=NC21 (centres undefined)
growth (SK-MEL-2 melanoma): 61.4%
growth (EKVX NSCLC): 41.8%
growth (SN12C renal): 24.3%
growth (UO-31 renal): 43.5%
growth (TK-10 renal): 72.8%
growth (ACHN renal): 31.3%
growth (CAKI-1 renal): 48.7%
growth (CCRF-CEM leukemia): 13.1%
growth (MOLT-4 leukemia): 10.1%
growth (SR leukemia): 19.3%
growth (RPMI-8226 leukemia): 17.6%
growth (OVCAR-8 ovarian): 26%
growth (OVCAR-5 ovarian): 36.8%
growth (OVCAR-4 ovarian): 69.1%
growth (SK-OV-3 ovarian): 62.4%
growth (IGROV1 ovarian): 23.2%
growth (OVCAR-3 ovarian): -13.1% (active)
growth (HS 578T breast): 31.9%
growth (NCI/ADR-RES ovarian): 2.95% (active)

O=C(Nc1cccc(Cl)c1)Nc1nc2ccc([N+](=O)[O-])cc2s1
growth (SK-MEL-2 melanoma): -24.1% (active)
growth (EKVX NSCLC): 10%
growth (SN12C renal): 4.02% (active)
growth (UO-31 renal): 7.26% (active)
growth (TK-10 renal): -2.79% (active)
growth (ACHN renal): 5.59% (active)
growth (CAKI-1 renal): 3.38% (active)
growth (CCRF-CEM leukemia): 9.48% (active)
growth (MOLT-4 leukemia): 2.36% (active)
growth (SR leukemia): 2.1% (active)
growth (RPMI-8226 leukemia): 3.45% (active)
growth (OVCAR-8 ovarian): 7.34% (active)
growth (OVCAR-5 ovarian): 26.5%
growth (OVCAR-4 ovarian): 4.33% (active)
growth (SK-OV-3 ovarian): -1.18% (active)
growth (IGROV1 ovarian): 14.8%
growth (OVCAR-3 ovarian): 9.51% (active)
growth (HS 578T breast): -5.35% (active)
growth (NCI/ADR-RES ovarian): 2.96% (active)

O=c1[nH]c(CNc2ccc(NCc3c(-c4ccccc4)no[n+]3[O-])cc2)nc2c1cnn2-c1ccccc1
growth (SK-MEL-2 melanoma): 77.2%
growth (EKVX NSCLC): 51.3%
growth (SN12C renal): 78.9%
growth (UO-31 renal): 55.9%
growth (TK-10 renal): 102%
growth (ACHN renal): 70.4%
growth (CAKI-1 renal): 55.1%
growth (CCRF-CEM leukemia): 57.9%
growth (MOLT-4 leukemia): 44%
growth (SR leukemia): 45.7%
growth (RPMI-8226 leukemia): 61.9%
growth (OVCAR-8 ovarian): 79.4%
growth (OVCAR-5 ovarian): 109%
growth (OVCAR-4 ovarian): 64.3%
growth (SK-OV-3 ovarian): 102%
growth (IGROV1 ovarian): 73.5%
growth (OVCAR-3 ovarian): 94.4%
growth (NCI/ADR-RES ovarian): 60.6%

NS(=O)(=O)c1ccc(Nc2nc(N/N=C/c3ccc(F)cc3)nc(Nc3ccccc3)n2)cc1
growth (SK-MEL-2 melanoma): -9.45% (active)
growth (EKVX NSCLC): 62.7%
growth (SN12C renal): 50.3%
growth (UO-31 renal): 66.2%
growth (TK-10 renal): 1.71% (active)
growth (ACHN renal): 80.8%
growth (CAKI-1 renal): 56.8%
growth (CCRF-CEM leukemia): 20%
growth (MOLT-4 leukemia): 21.8%
growth (SR leukemia): 57.7%
growth (RPMI-8226 leukemia): 50.6%
growth (OVCAR-8 ovarian): 29.4%
growth (OVCAR-5 ovarian): 75.3%
growth (OVCAR-4 ovarian): 55.5%
growth (SK-OV-3 ovarian): 71.2%
growth (IGROV1 ovarian): 43.5%
growth (OVCAR-3 ovarian): 30.4%
growth (HS 578T breast): 40.6%
growth (NCI/ADR-RES ovarian): 95.6%

C=C(C)[C@@H]1CC[C@]2(COS(C)(=O)=O)CC[C@]3(C)[C@H](CC[C@@H]4[C@@]5(C)CCCNC(C)(C)[C@@H]5CC[C@]43C)[C@@H]12
growth (SK-MEL-2 melanoma): 94.7%
growth (EKVX NSCLC): 89.2%
growth (SN12C renal): 76%
growth (UO-31 renal): 81.5%
growth (TK-10 renal): 107%
growth (ACHN renal): 99.2%
growth (CAKI-1 renal): 86.8%
growth (CCRF-CEM leukemia): 71.4%
growth (MOLT-4 leukemia): 29.5%
growth (SR leukemia): -1.07% (active)
growth (RPMI-8226 leukemia): 44.9%
growth (OVCAR-8 ovarian): 92.1%
growth (OVCAR-5 ovarian): 92.5%
growth (OVCAR-4 ovarian): 95.8%
growth (SK-OV-3 ovarian): 107%
growth (IGROV1 ovarian): 78.2%
growth (OVCAR-3 ovarian): 92.2%
growth (HS 578T breast): 91.4%
growth (NCI/ADR-RES ovarian): 92%
